{
  "source": "PubChem BioAssay (NCATS)",
  "note": "Records with an inconclusive call do not appear. Unmarked numbers belong to inactive results. Calls of active or inactive are those of the source. Calls follow the shape of the dose curve; as a rule, active = well fitted cell-killing curve with a large enough effect; inconclusive = small, poorly fitted or top-dose-only effect, or effect the other way; inactive = no such curve, though single readings can be large or run the other way. Potency is read from the fitted curve at half-maximal effect.",
  "data": [
    {"assay": "Viability qHTS for spleen associated tyrosine kinase inhibitor (SYKi) naive MV4-11 cells (AID 1963823); also: nearly all actives have a fitted effect of over 40% in size", "settings": "MV4-11 AML viability, CellTiter-Glo luminescence, 72 h; series mostly up to 45 µM; viability (% of control): at the top concentration", "outline": "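Viability of MV4-11 AML cells lacking prior SYK inhibitor exposure is scored by CellTiter-Glo luminescence following 72 hr compound incubation at 37 C, 5% CO2, seeded at 500 cells per well.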", "values": [
      {"smiles": "C=CC1(C)CC2CCC3C(C)(C(=O)O)CCCC3(C)C2=CC1=O", "note": "(stereo not given)", "viability (% of control)": "78.4%"},
      {"smiles": "CC(=O)c1ccc(O[C@@H]2O[C@H](CO[C@@H]3OC[C@@H](O)[C@H](O)[C@H]3O)[C@@H](O)[C@H](O)[C@H]2O)cc1", "viability (% of control)": "95.9% [at 17.3 µM]"},
      {"smiles": "C[C@@H]1O[C@@H](O[C@H]2[C@@H]3C=CO[C@@H](O[C@@H]4O[C@H](CO)[C@@H](O)[C@H](O)[C@H]4O)[C@@H]3[C@@]3(CO)O[C@@H]23)[C@H](O)[C@H](OC(=O)/C=C/c2ccc(O)c(O)c2)[C@H]1O", "viability (% of control)": "77.2% [at 17.3 µM]"},
      {"smiles": "CC[C@@H](C)[C@H]1C(=O)O[C@H](C(C)C)C(=O)N(C)[C@@H](C(C)C)C(=O)O[C@H](C(C)C)C(=O)N(C)[C@@H](C(C)C)C(=O)O[C@H](CC(C)C)C(=O)N1C", "Potency": "1.53 µM (active)"},
      {"smiles": "CCOc1ncc(S(=O)(=O)N2CCN(CC)CC2)cc1-c1nc2c(CC)n(CCOC)nc2c(=O)[nH]1", "viability (% of control)": "73.1%"},
      {"smiles": "CC[C@@H](Nc1c(Nc2cccc(C(=O)N(C)C)c2O)c(=O)c1=O)c1ccc(C)o1", "viability (% of control)": "58.5%"},
      {"smiles": "COc1ccc2c(c1)N1C(=O)C[C@@]34C=CC[N@+]5([O-])CC[C@H]2[C@H](CC3)[C@@]145", "Potency": "6.4 µM (active)"},
      {"smiles": "Cc1oc2nc3c(c(NC(=O)CN4CCCC4=O)c2c1C)CCCC3", "viability (% of control)": "84.7%"},
      {"smiles": "NC(=O)c1ncn(C2O[C@H](CO)[C@@H](O)[C@H]2O)c1N", "note": "(stereo not given in full)", "viability (% of control)": "89.1%"},
      {"smiles": "C/C=C(/C)C(=O)OC1C2OC2C2(CO2)C2C3OC(=O)C(C)C3CCC12C", "note": "(stereo not given)", "viability (% of control)": "55.9%"},
      {"smiles": "CC1(C)CC[C@]2(C(=O)O[C@@H]3O[C@H](CO)[C@@H](O)[C@H](O)[C@H]3O)CC[C@]3(C)C(=CCC4[C@@]5(C)C[C@@H](O)[C@H](O)C(C)(C)C5CC[C@]43C)C2[C@@H]1O", "note": "(stereo not given in full)", "viability (% of control)": "65.1% [at 17.3 µM]"},
      {"smiles": "COc1cc(C2OCC3C(c4ccc(OC5OC(CO)C(O)C(O)C5O)c(OC)c4)OCC23)ccc1O", "note": "(stereo not given)", "viability (% of control)": "69.1% [at 17.3 µM]"},
      {"smiles": "CC(C)(O)C1CC=C(C(=O)OC[C@H]2O[C@@H](Oc3cc(C(=O)O)cc(O)c3O)[C@H](O)[C@@H](O)[C@@H]2O)CC1", "note": "(stereo not given in full)", "viability (% of control)": "85.6% [at 17.3 µM]"},
      {"smiles": "COc1ccc(-c2c(C)c(C(=O)NN3CCCCC3)nn2-c2ccc(Cl)cc2Cl)cc1", "Potency": "16.4 µM (active)"},
      {"smiles": "COc1ccc(NC(=O)c2ccc(-c3ccc(-c4nnc(C)o4)cc3C)cc2)cc1N1CCN(C)CC1", "Potency": "23.1 µM (active)"},
      {"smiles": "O=C(O)c1cc(-c2c(-c3ccccc3)nn3ccccc23)n[nH]c1=O", "viability (% of control)": "73.1%"},
      {"smiles": "O=C(/C=C/c1ccc(O)cc1)OC1[C@H](O)CC(O)(C(=O)O)C[C@H]1O", "note": "(stereo not given in full)", "viability (% of control)": "63.1%"},
      {"smiles": "C#CC(=O)N(c1ccc(OC)cc1OC)C(C(=O)NCC(=O)OCC)c1cccs1", "note": "(stereo not given)", "Potency": "0.116 µM (active)"},
      {"smiles": "CC(C)=C1CC2[C@](C)(CC[C@@H](OC(=O)C3(C)OC3C)[C@@]2(C)O)CC1=O", "note": "(stereo not given in full)", "viability (% of control)": "71.5%"},
      {"smiles": "C=Cc1cc(O)cc2nc(-c3ccc(O)c(F)c3)oc12", "Potency": "23.5 µM (active)"},
      {"smiles": "C=C/C=C/[C@@H]1OC[C@H](/C=C/C=C/C)[C@H]1O", "viability (% of control)": "82.4% [at 91.9 µM]"},
      {"smiles": "CC(C(O)/C=C/C(C)(C)O)C1CCC2(C)C3C(=O)C=C4C(CCC(O)C4(C)C)C3(C)CCC12C", "note": "(stereo not given)", "viability (% of control)": "82.3% [at 17.3 µM]"},
      {"smiles": "C/C=C1/[C@H](O[C@@H]2O[C@H](CO)[C@@H](O)[C@H](O)[C@H]2O)OC=C(C(=O)OC)[C@H]1CC(=O)OCCc1ccc(OC(=O)C[C@@H]2C(C(=O)OC)=CO[C@@H](O[C@@H]3O[C@H](CO)[C@@H](O)[C@H](O)[C@H]3O)/C2=C/C)cc1", "viability (% of control)": "67.3% [at 9.25 µM]"},
      {"smiles": "CC1=C2CC(=O)C(C)CC/C=C(\\C)CC2(O)OC1=O", "note": "(stereo not given)", "viability (% of control)": "71.9%"},
      {"smiles": "Cc1ccc2nc(NC(=O)CSc3nc4c(c(=O)n3-c3ccc(F)cc3)SCC4)sc2c1", "viability (% of control)": "63.4%"},
      {"smiles": "O=S(=O)(c1ccc(S(=O)(=O)n2cnc3ccccc32)cc1)N1CCCCCC1", "viability (% of control)": "72.2% [at 17.3 µM]"},
      {"smiles": "O=C(Nc1cnc(Cl)nc1)c1ccc(F)c(F)c1", "viability (% of control)": "47.2%"},
      {"smiles": "CC1(C)C(=O)N2c3ccccc3[C@]3(CC(n4cnc5ccccc5c4=O)C(=O)O3)[C@H]2N1O", "note": "(stereo not given in full)", "viability (% of control)": "57.2% [at 17.3 µM]"},
      {"smiles": "C=CC1(C)C=C2C(=O)CC3C(C)(C)CCCC3(C(=O)O)C2(O)CC1", "note": "(stereo not given)", "viability (% of control)": "61.6%"},
      {"smiles": "COc1ccc(S(=O)(=O)Nc2nc(-c3cccc([N+](=O)[O-])c3)cs2)cc1OC", "viability (% of control)": "71.5%"},
      {"smiles": "COc1cc(NC(=O)Nc2cccc(CNC(=O)O[C@H]3CCOC3)c2)ccc1-c1cnco1", "Potency": "1.3 µM (active)"},
      {"smiles": "CCCN(CCC)C(=O)C(CCC(=O)OCCCN1CCN(CCOC(=O)Cc2c(C)n(C(=O)c3ccc(Cl)cc3)c3ccc(OC)cc23)CC1)NC(=O)c1ccccc1", "note": "(stereo not given)", "Potency": "23.1 µM (active)"},
      {"smiles": "CC1(C)CC[C@]2(C(=O)O)[C@H](O)C[C@]3(C)C(=CCC4[C@@]5(C)CC[C@H](O[C@@H]6O[C@H](CO[C@@H]7OC[C@H](O)[C@H](O)[C@H]7O[C@@H]7OC[C@H](O)[C@H](O)[C@H]7O)[C@@H](O)[C@H](O)[C@H]6O)C(C)(C)C5CC[C@]43C)[C@@H]2C1", "note": "(stereo not given in full)", "viability (% of control)": "57.5% [at 9.25 µM]"},
      {"smiles": "CC(NC(=O)[C@H](Cc1ccccc1)NC(=O)OCc1ccccc1)C(=O)CF", "note": "(stereo not given in full)", "viability (% of control)": "60.4%"},
      {"smiles": "COC(=O)C1C(c2ccc(O)cc2)C(C(=O)O)C1c1ccc(O)cc1", "note": "(stereo not given)", "viability (% of control)": "65.8%"},
      {"smiles": "C=C1C(=O)O[C@@H]2[C@H]1CC(=O)[C@H](C)[C@@](O)(C(=O)/C=C/C)[C@H]2OC(=O)C(C)CC", "note": "(stereo not given in full)", "Potency": "0.36 µM (active)"},
      {"smiles": "CN1CCC(c2c[nH]c3ccc(NC(=O)c4ccc(F)cc4)cc23)CC1", "viability (% of control)": "63%"},
      {"smiles": "C[C@@H]1O[C@@H](O[C@H]2[C@H](O)[C@@H](O)[C@H](OC[C@H]3O[C@@H](OC(=O)[C@]45CCC(C)(C)C[C@H]4C4=CCC6[C@@]7(C)CC[C@H](O[C@@H]8OC[C@H](O)[C@H](O[C@@H]9O[C@H](CO)[C@@H](O)[C@H](O)[C@H]9O)[C@H]8O)[C@@](C)(CO)C7CC[C@@]6(C)[C@]4(C)CC5)[C@H](O)[C@@H](O)[C@@H]3O)O[C@@H]2CO)[C@H](O)[C@H](O)[C@H]1O", "note": "(stereo not given in full)", "viability (% of control)": "98% [at 9.25 µM]"},
      {"smiles": "CC(C)C1NC(=O)CNC(=O)C2CCCN2C(=O)C(Cc2c[nH]c3ccccc23)NC(=O)CNC(=O)C(C(O)c2ccc(O)cc2)NC(=O)CNC1=O", "note": "(stereo not given)", "viability (% of control)": "79.6% [at 17.3 µM]"},
      {"smiles": "Cc1cc(O)c(C(C)C)cc1Cl", "viability (% of control)": "68.3%"}
    ]}
  ]
}
